This is a sample that favours compounds with a hit; in the whole collection about 2.4% have one here.
D2 antag – HTS Assay for Allosteric Antagonists of the Human D2 Dopamine Receptor: Primary Screen for Antagonists. HEK293 TREx D2 cells, calcium flux, dopamine EC80. inhibition, % at 10 µM. 340,000 compounds, 2% hits. D(2) dopamine receptor (Homo sapiens), P14416; in the data active means inhibition above about 30%; inactive means below that, where a call was filed; further: 0% is about no effect
Target sequence (P14416 whole entry, looked up): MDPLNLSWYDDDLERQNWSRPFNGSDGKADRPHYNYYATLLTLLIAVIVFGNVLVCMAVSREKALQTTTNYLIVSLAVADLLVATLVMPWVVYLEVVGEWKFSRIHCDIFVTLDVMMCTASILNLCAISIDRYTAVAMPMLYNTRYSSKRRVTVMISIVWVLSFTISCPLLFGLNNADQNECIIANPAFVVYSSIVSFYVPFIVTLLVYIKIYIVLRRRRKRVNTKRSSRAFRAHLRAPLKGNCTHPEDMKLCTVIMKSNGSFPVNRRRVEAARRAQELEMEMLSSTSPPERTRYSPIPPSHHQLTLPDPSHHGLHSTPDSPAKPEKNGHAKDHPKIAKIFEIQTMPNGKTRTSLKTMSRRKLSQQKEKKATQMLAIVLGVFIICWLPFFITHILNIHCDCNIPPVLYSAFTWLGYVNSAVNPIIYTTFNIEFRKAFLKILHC
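Inhibition of EC80 dopamine-driven calcium flux, recorded kinetically, defines activity here; cells are a tetracycline-induced HEK293 T-REx line expressing force-coupled D2.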
D2 ag-1 – HTS Assay for Allosteric Agonists of the Human D2 Dopamine Receptor: Primary Screen for Agonists; D(2) dopamine receptor (Homo sapiens), P14416; HEK293 T-REx D2 cells, calcium flux agonist mode; activation, % at 2 µM; 340,000 compounds, 0.53% hits;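 active means activation over 3 SD above normal in the single-dose calcium agonist read, cut at about 30% in these data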; further: 0% is about no effect
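Agonism scored from kinetic calcium signal (1 read/sec, 180 s) following compound pin transfer, after a 10 s baseline. Cells: HEK293 Trex line expressing inducible D2 receptor coupled to calcium, dye-loaded after overnight culture at 30 C.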
D2 ag-2 – Beta-Arrestin HTS for Positive Allosteric Modulators of the Human D2 Dopamine Receptor: Agonists; DiscoveRx PathHunter D2 beta-arrestin, luminescence, 90 min; 100% = 57 uM dopamine signal; activation, % (test concentration not listed); 360,000 compounds, 0.084% hits; D(2) dopamine receptor (Homo sapiens), P14416; in the data active means activation above about 40%; inconclusive means between about 15% and that limit
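DiscoveRx PathHunter D2 beta-arrestin cells (2,100/well) attached overnight, then compound-stimulated 90 min at 37 C in HBSS/10 mM HEPES/0.1% Tween-20 buffer; beta-galactosidase complementation read by luminescence after 1 h at ambient temperature. Dopamine 57 uM final (EC100) as control.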
D2 PAM-1 – Beta-Arrestin HTS for Positive Allosteric Modulators of the Human D2 Dopamine Receptor: Potentiators; D(2) dopamine receptor (Homo sapiens), P14416; DiscoveRx D2 beta-arrestin cells, luminescence, 90 min; 100% = 57 uM dopamine signal; potentiation, % (no concentration beside the values); 360,000 compounds, 0.23% hits; in the data active means potentiation above about 50%; inconclusive means mostly about 30% to 49%
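PathHunter D2 cells, attached overnight at 37 deg C, received compound in DMSO plus dopamine at EC20 (50 nM final) for 90 min at 37 deg C. Beta-arrestin recruitment was read as luminescence after 1 h with detection reagent at ambient temperature.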
D2 PAM-2 – HTS Assay for Positive Allosteric Modulators of the Human D2 Dopamine Receptor: Primary Screen for Potentiators | 340,000 compounds, 0.34% hits | HEK293 T-REx D2, calcium flux, EC20 dopamine potentiation | AID 485347, 2010 | D(2) dopamine receptor (Homo sapiens), P14416 | potentiation, % at 10 µM;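 active means potentiation over 3 SD above the plate norm, cut at about 30% in these data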; further: 0% is about no effect
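Calcium flux readout, no-wash dye, 1 read/s. Inducible HEK293 Trex D2 line, overnight 30 C. Compound alone 180 s (agonist flags), then EC20 dopamine, another 180 s to score potentiation.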
D3 ag – qHTS of D3 Dopamine Receptor Agonist: D3 Dopamine Receptor B-arrestin Agonist Confirmatory Assay. DiscoveRx D3 beta-arrestin cells, luminescence, 90 min. 2,300 compounds, 4% hits. AID 720506, 2013. shares compounds with D2 ag-1. Potency, µM (doses to about 76.9 µM), inactives show top-dose activation, hits mostly activators;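 further: potency means the concentration at half of the fitted maximal effect; 100% = dopamine control response; nearly all actives have a fitted effect of over 70% in size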
D2 ag-3 – qHTS of D3 Dopamine Receptor Agonist: D2 Dopamine Receptor B-arrestin Agonist Counterscreen | Potency, µM (series often up to 76.9 µM), inactives show at the highest dose activation, actives largely listed as activators | 2,300 compounds, 5.9% hits | DiscoveRx PathHunter D2 beta-arrestin, luminescence, 90 min; response scale: percent relative to full dopamine signal | AID 720507, 2013 | shares compounds with D2 ag-1; further: potency means the concentration at half of the fitted maximal effect; % of control where 0% means no effect; nearly all actives have a fitted effect of over 70% in size
Numbers without * were called inactive; ? = inconclusive; / = not tested or not shown. Unless noted, the call rests on the fitted dose curve; in most records, active means well fitted activation curve with a large enough effect; inconclusive means small, poorly fitted or top-dose-only effect; inactive means flat fitted curve, though single readings scatter.

SMILES	D2 antag	D2 ag-1	D2 ag-2	D2 PAM-1	D2 PAM-2	D3 ag	D2 ag-3
O=[N+]([O-])c1cc(Br)c2nsnc2c1N1CCOCC1	23	26	0	-4	4	-2%	1%
COc1cc(-c2noc(C)c2C#CC2(O)CCCCC2)cc(OC)c1OC	-18	72*	5	-7	-17	0%	3%
Cc1ccc2[nH]c3c(c2c1)CN(C(=O)CN1CCSCC1)CC3	-13	-3	/	/	-4	/	/
CC(=O)Nc1ccc(OCC(O)CN2CCN(c3ccc(C)c(Cl)c3)CC2)cc1 (stereo not given)	21	0	2	-16	10	/	/
Cn1c(=O)c(C(=O)CN2CCOCC2)c(N)n(Cc2ccccc2)c1=O	10	0	-4	-16	-3	/	/
Nc1ccc(-c2nc3cc([N+](=O)[O-])ccc3o2)cc1	-6	1	-3	-12	18	17%	7%
S=C(NCc1ccccn1)Nc1ccccc1	12	0	1	-3	8	0%	0%
CS(=O)(=O)c1ccccc1-c1nnc(-c2ccc(Cl)cc2)o1	19	0	0	-4	-2	/	/
CC(=O)Nc1ccc(N2CCCC2)cc1	-14	0	1	-10	-15	/	/
CCOc1ccccc1C(=O)N(CCC(=O)OC)c1ccccn1	5	0	0	-16	-10	/	/
COc1ccccc1NC(=O)C1=C(C)Nc2ncnn2C1c1cccn1C (stereo not given)	/	0	/	/	-7	/	/
Cc1[nH]c2ccccc2c1NC(=O)CN1CCN(C(=O)c2ccco2)CC1	61*	87*	54*	?	-22	1%	?
CSc1nc2ccc(NC(=O)c3ccc(=O)[nH]c3)cc2s1	-4	49*	5	-6	-17	-7%	1%
O=C(NC1(C(F)(F)F)NC(=O)N(c2ccccc2)C1=O)c1cccs1 (stereo not given)	30	0	-5	-12	-6	9%	-4%
O=C(NCCNC1CCCCC1)c1ccco1	5	12	-1	-7	8	/	/
Cc1ccc(C(=O)NNC(=O)c2csc(N3CCOCC3)n2)o1	17	0	-3	-16	-4	/	/
CC(=O)Nc1sc(NC(=O)c2ccccc2)nc1-c1cccs1	-14	0	4	-1	-7	/	/
c1cnc(N2CCN(Cc3ccc4c(c3)OCO4)CC2)cn1	90*	80*	44*	?	-23	?	?
COCCNC(=S)Nc1cc2oc3ccccc3c2cc1OC	30*	57*	2	-12	-19	-4%	17%
CCOC(=O)c1cccc(NC(=O)NC(C)c2c(-n3cccc3)sc3c2CCN(C)C3)c1 (stereo not given)	/	-1	/	/	1	/	/
O=C(Cc1ccccc1)NNC(=S)Nc1ccc(Cl)cc1	5	44*	-7	-19	-20	1%	-4%
COc1ccc(CN([C@H](CO)CC(C)C)S(=O)(=O)N(Cc2ccccc2)[C@H](CO)CC(C)C)cc1	/	/	1	-7	/	/	/
Cc1ccc(NC(=O)NCCN2CCN(c3ccccc3)CC2)cc1Cl	65*	66*	7	-27	-26	30%	?
OCCN1CCN(c2ncnc3sc4c(c23)CCCC4)CC1	0	1	7	-4	16	/	/
COc1ccc(C)cc1NC(=S)N1CCN(c2ccccn2)CC1	-3	57*	-1	0	-23	-4%	-1%
SMILES	D2 antag	D2 ag-1	D2 ag-2	D2 PAM-1	D2 PAM-2	D3 ag	D2 ag-3
Nc1nc(CN2CCN(c3ccccc3F)CC2)nc(N2CCCc3ccccc32)n1	79*	82*	?	13	-17	?	?
CCc1ccc(S(=O)(=O)c2nnn3c2nc(NCCc2ccccc2)c2sccc23)cc1	/	2	/	/	0	/	/
CCc1ccc(NC(=O)COC(=O)CCCC2=NS(=O)(=O)c3ccccc3N2)cc1	-5	-1	2	-6	10	/	/
CC(C)[C@H](Nc1ccc(S(=O)(=O)N2CCOCC2)cc1[N+](=O)[O-])C(=O)OCC(N)=O	0	0	1	-1	-1	/	/
CC(=O)Nc1ccc(C2=NNC(=Nc3cccc(S(=O)(=O)N(C)C)c3)SC2)cc1	6	-1	7	0	6	/	/
COc1cc(C2NC(=O)NC(C)=C2C(=O)OCc2ccc(C)cc2)cc(OC)c1OC (stereo not given)	35*	0	-6	-16	-12	-6%	-1%
COc1cc(NC(=O)CCCOc2cc(=O)n(C)c3ccccc23)cc(OC)c1OC	/	/	/	/	-3	/	/
CCCNC(=O)CCC(=O)N1Cc2cccc(OC)c2Oc2ncccc21	/	1	/	/	-3	/	/
CCCCNC(=O)c1ccc2c(c1)N(C)C(=O)c1ccccc1S2	-27	-1	1	-13	-9	/	/
COC(=O)C1CCN(Cc2cc(=O)oc3cc(C)c(Cl)cc23)CC1	20	31*	?	-3	-8	3.2µM*	24%
O/N=C1\CCCc2ccccc21	-12	0	2	-3	4	/	/
CCOC(=O)c1[nH]c(C)c(CCC(=O)Nc2cc(Cl)ccc2C)c1C	/	/	/	/	-8	/	/
COc1ccc(CC2(CO)CCN(Cc3cccc4nccnc34)CC2)cc1	-4	0	-21	-15	5	/	/
O=C(CSc1n[nH]c(-c2ccc(F)cc2)n1)NCc1ccccc1Cl	/	-4	/	/	-3	/	/
COCCCNC(=O)c1sc2nc3n(c(=O)c2c1C)CCC3	/	1	/	/	-9	/	/
COc1ccc(CCNS(=O)(=O)c2cc3c4c(c2)C(C)C(=O)N4CCC3)cc1OC (stereo not given)	-11	0	-3	-4	-6	/	/
